Source: PubChem BioAssay
A number with no mark means an inactive call. For some of these results: Entries with a potency or affinity are not part of this list. Calls of active or inactive are those of the source. Unless noted, how the calls were made is not given here.

Tests used:
[1] = antimalarial activity against Dd2 strain (AID 2302;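 active means growth inhibition above 50% at the single 2 µM test dose, taken to imply half-maximal potency below 2 µM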;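 further: 0% = DMSO untreated growth and 100% = chloroquine plus artemisinin killed control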); conditions: P. falciparum Dd2 in RBCs, LDH growth readout, 72 h; at 2 µM; active compounds read high
[2] = human hepatoma cell viability loss – ATP luminescence, cytotoxicity control for P. falciparum antimalarial project, primary screen (AID 2303;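 active means inhibition above 50%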;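 further: 0% = DMSO wells and 100% = digitonin-killed cells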); conditions: HepG2 viability, 24-48 h, at 10 µM, active compounds read high
[3] = target: L-lactate dehydrogenase (Plasmodium falciparum (isolate CDC / Honduras)) (UniProt Q27743); experiment: PfLDH activity inhibition – cell lysate, 3D7 strain, counter-screen for P. falciparum growth inhibition project (AID 2304);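 further: 0% = vehicle and 100% = reference inhibitor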; conditions: P. falciparum 3D7 crude extract, LDH APAD/NBT absorbance; at 2 µM; active compounds read high
[4] = inhibition of 3D7 malaria parasite growth – strain 3D7 (AID 2306);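 further: 0% = DMSO wells and 100% = chloroquine plus artemisinin control wells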; conditions: P. falciparum 3D7 erythrocytic growth, LDH absorbance, 72 h; at 2 µM; active compounds read high
[5] = target: Calcium-dependent protein kinase 1 (Plasmodium falciparum (isolate 3D7)) (UniProt P62344); experiment: PfCDPK1 kinase inhibitors, biochemical, TCAMS library (AID 1159585; cut-off not given, nearly all actives have IC50 up to about 0.98 µM;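 further: inhibitors leave more ATP so luminescence rises with inhibition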); conditions: recombinant PfCDPK1, Kinase-Glo ATP depletion luminescence
[6] = target: Plasmodium falciparum protein kinase 6 (PK6, PF3D7_1337100) (UniProt Q8IDW1); experiment: PfPK6 kinase inhibitors, biochemical, TCAMS library (AID 1159586); conditions: recombinant PfPK6, Kinase-Glo ATP depletion luminescence
[7] = target: Protein kinase 7 (PK7), Plasmodium falciparum 3D7 (PF3D7_0213400) (UniProt Q7YTF7); experiment: inhibition of Plasmodium PK7 catalytic activity – biochemical, TCAMS antimalarial set, Kinase-Glo luminescence (AID 1159587); conditions: recombinant PfPK7, Kinase-Glo ATP depletion luminescence
[8] = target: Calcium-dependent protein kinase 4 (Plasmodium falciparum (isolate 3D7)) (UniProt Q8IBS5); experiment: PfCDPK4 kinase inhibitors, biochemical, TCAMS library (AID 1159588; cut-off not given, nearly all actives have IC50 up to about 0.91 µM); conditions: recombinant PfCDPK4, Kinase-Glo ATP depletion luminescence
Sequence of Calcium-dependent protein kinase 4 (Plasmodium falciparum (isolate 3D7)) (Q8IBS5 whole entry, looked up): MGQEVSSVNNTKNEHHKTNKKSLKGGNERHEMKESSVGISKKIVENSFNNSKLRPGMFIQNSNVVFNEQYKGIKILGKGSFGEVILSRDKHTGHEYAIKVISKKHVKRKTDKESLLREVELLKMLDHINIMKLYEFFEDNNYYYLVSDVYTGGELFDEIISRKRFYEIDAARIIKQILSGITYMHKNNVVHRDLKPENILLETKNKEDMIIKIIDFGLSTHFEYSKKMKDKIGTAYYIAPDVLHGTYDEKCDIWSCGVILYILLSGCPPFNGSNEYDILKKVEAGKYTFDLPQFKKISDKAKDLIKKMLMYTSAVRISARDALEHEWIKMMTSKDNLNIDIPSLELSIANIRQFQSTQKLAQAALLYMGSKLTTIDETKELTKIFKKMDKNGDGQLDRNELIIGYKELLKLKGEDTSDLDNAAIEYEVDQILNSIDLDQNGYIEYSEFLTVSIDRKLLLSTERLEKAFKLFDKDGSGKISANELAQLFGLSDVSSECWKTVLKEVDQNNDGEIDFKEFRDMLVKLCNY

Sequence of Protein kinase 7 (PK7), Plasmodium falciparum 3D7 (PF3D7_0213400) (Q7YTF7 1-343): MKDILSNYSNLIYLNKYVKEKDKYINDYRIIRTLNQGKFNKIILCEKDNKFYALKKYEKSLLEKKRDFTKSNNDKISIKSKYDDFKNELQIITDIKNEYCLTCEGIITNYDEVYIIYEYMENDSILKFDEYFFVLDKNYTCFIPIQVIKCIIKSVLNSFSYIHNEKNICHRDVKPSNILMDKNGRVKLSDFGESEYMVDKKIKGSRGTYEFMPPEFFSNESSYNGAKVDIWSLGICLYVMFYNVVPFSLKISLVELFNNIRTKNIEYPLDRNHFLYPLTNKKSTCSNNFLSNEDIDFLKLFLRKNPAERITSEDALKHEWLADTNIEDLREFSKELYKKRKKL
Sequence of Calcium-dependent protein kinase 1 (Plasmodium falciparum (isolate 3D7)) (P62344 whole entry, looked up): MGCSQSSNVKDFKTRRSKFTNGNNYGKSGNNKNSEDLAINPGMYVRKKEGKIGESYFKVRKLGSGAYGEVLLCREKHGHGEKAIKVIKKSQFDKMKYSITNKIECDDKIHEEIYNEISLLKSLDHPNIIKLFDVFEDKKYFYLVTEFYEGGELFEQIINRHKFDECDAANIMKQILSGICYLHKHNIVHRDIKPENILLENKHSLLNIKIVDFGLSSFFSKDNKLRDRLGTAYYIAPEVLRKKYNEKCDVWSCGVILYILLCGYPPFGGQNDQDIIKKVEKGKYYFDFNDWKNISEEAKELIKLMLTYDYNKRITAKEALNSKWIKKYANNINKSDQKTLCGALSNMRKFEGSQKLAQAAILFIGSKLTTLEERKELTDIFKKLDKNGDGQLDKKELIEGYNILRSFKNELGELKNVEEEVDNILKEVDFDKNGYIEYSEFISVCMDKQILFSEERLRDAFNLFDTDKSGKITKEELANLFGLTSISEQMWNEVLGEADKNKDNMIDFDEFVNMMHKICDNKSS
Sequence of L-lactate dehydrogenase (Plasmodium falciparum (isolate CDC / Honduras)) (Q27743 whole entry, looked up): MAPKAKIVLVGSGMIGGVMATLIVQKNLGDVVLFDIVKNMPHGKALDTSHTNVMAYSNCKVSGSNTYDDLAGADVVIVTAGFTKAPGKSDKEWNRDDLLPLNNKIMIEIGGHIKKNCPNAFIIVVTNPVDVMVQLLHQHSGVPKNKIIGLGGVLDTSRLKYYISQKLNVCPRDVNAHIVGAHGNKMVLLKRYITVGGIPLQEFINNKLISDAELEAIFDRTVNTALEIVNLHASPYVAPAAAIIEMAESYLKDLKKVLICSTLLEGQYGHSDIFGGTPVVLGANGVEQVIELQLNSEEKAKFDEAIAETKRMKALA
Sequence of Plasmodium falciparum protein kinase 6 (PK6, PF3D7_1337100) (Q8IDW1 1-305): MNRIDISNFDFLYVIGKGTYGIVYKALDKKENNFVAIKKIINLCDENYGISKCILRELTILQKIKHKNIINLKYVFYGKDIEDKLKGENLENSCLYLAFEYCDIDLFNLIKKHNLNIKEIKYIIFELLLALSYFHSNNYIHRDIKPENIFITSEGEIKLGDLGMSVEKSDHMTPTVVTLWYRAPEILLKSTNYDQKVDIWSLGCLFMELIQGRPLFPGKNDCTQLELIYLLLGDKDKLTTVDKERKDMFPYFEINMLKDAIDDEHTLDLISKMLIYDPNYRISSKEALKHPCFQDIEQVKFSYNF

## Cc1ccc(-c2nc3ccc(C(=O)NC4CCN(Cc5ccccc5)CC4)cc3[nH]2)cc1
[1]
  growth inhibition: 53% (active)
[2]
  inhibition: 20%
[3]
  inhibition: -4%
[4]
  growth inhibition: 100% (active)
[5]
  outcome: inactive
[6]
  outcome: inactive
[7]
  outcome: inactive
[8]
  outcome: inactive

## Cc1cc(NN=Cc2cccc([N+](=O)[O-])c2)c2ccc(C(F)(F)F)cc2n1
[1]
  growth inhibition: 51% (active)
[2]
  inhibition: 2%
[3]
  inhibition: 1%
[4]
  growth inhibition: 101% (active)
[5]
  outcome: inactive
[6]
  outcome: inactive
[7]
  outcome: inactive
[8]
  outcome: inactive

## COc1ccc2nc(C)cc(N/N=C/C=C/c3ccccc3)c2c1
[1]
  growth inhibition: 100% (active)
[2]
  inhibition: 27%
[3]
  inhibition: 0%
[4]
  growth inhibition: 100% (active)
[5]
  outcome: inactive
[6]
  outcome: inactive
[7]
  outcome: inactive
[8]
  outcome: inactive

## Nc1cc2c(C3CCN(CC4CCN(C(=O)/C=C/c5ccc(Cl)c(Cl)c5)CC4)CC3)c[nH]c2cn1
[1]
  growth inhibition: 94% (active)
[2]
  inhibition: 0%
[3]
  inhibition: -3%
[4]
  growth inhibition: 101% (active)
[5]
  outcome: inactive
[6]
  outcome: inactive
[7]
  outcome: inactive
[8]
  outcome: inactive

## CN1CCCN(Cc2cccc(-c3cccc(NS(=O)(=O)c4cccc5cccnc45)c3)c2)CC1
[1]
  growth inhibition: 74% (active)
[2]
  inhibition: 21%
[3]
  inhibition: -6%
[4]
  growth inhibition: 97% (active)
[5]
  outcome: inactive
[6]
  outcome: inactive
[7]
  outcome: inactive
[8]
  outcome: inactive

## CCCCNc1c(CC)c(C)c(C#N)c2nc3ccccc3n12
[1]
  growth inhibition: 100% (active)
[2]
  inhibition: 3%
[3]
  inhibition: -5%
[4]
  growth inhibition: 100% (active)
[5]
  outcome: inactive
[6]
  outcome: inactive
[7]
  outcome: inactive
[8]
  outcome: inactive

## CC1CCc2sc(-c3nnc(SC(C)C(=O)N4CCCC4)o3)cc2C1 (stereo not given)
[1]
  growth inhibition: 94% (active)
[2]
  inhibition: 1%
[3]
  inhibition: 2%
[4]
  growth inhibition: 93% (active)
[5]
  outcome: inactive
[6]
  outcome: inactive
[7]
  outcome: inactive
[8]
  outcome: inactive

## CCOc1cc2ncnc(Nc3ccc(OCc4c(F)cccc4F)c(OC)c3)c2cc1OCC
[1]
  growth inhibition: 60% (active)
[2]
  inhibition: 7%
[3]
  inhibition: -2%
[4]
  growth inhibition: 96% (active)
[5]
  outcome: inactive
[6]
  outcome: inactive
[7]
  outcome: inactive
[8]
  outcome: inactive

## Nc1nc(N)c2c(ccc3c2ncn3Cc2ccccc2)n1
[1]
  growth inhibition: 96% (active)
[2]
  inhibition: 71% (active)
[3]
  inhibition: 4%
[4]
  growth inhibition: 96% (active)
[5]
  outcome: inactive
[6]
  outcome: inactive
[7]
  outcome: inactive
[8]
  outcome: inactive

## Cc1cccc2[nH]c(-c3ccc(-c4ccc(C(=O)NCCN5CCCC5)cc4)cc3)nc12
[1]
  growth inhibition: 77% (active)
[2]
  inhibition: 25%
[3]
  inhibition: 3%
[4]
  growth inhibition: 101% (active)
[5]
  outcome: inactive
[6]
  outcome: inactive
[7]
  outcome: inactive
[8]
  outcome: inactive

## CC(=O)Nc1ccc(OCCCCN(Cc2ccccc2OC(F)(F)F)c2ccc(C(F)(F)F)c(C#N)c2)c(Cl)c1
[1]
  growth inhibition: 96% (active)
[2]
  inhibition: 11%
[3]
  inhibition: -2%
[4]
  growth inhibition: 89% (active)
[5]
  outcome: inactive
[6]
  outcome: inactive
[7]
  outcome: inactive
[8]
  outcome: inactive

## COc1ccc2nccc(NC(=O)N3CCC(NCCOc4cc(F)cc(F)c4)CC3)c2n1
[1]
  growth inhibition: 38%
[2]
  inhibition: 14%
[3]
  inhibition: -2%
[4]
  growth inhibition: 86% (active)
[5]
  outcome: inactive
[6]
  outcome: inactive
[7]
  outcome: inactive
[8]
  outcome: inactive

## Fc1ccc2nc(-c3ccc(-c4ccc(CNCCN5CCNCC5)cc4)s3)[nH]c2c1
[1]
  growth inhibition: 2%
[2]
  inhibition: 24%
[3]
  inhibition: -1%
[4]
  growth inhibition: 96% (active)
[5]
  outcome: inactive
[6]
  outcome: inactive
[7]
  outcome: inactive
[8]
  outcome: inactive

## Cn1c(Nc2nnc(C3CC3)s2)nc2cc(Nc3ccnc(Nc4cccc(CS(C)(=O)=O)c4)n3)ccc21
[1]
  growth inhibition: 83% (active)
[2]
  inhibition: -6%
[3]
  inhibition: -1%
[4]
  growth inhibition: 97% (active)
[5]
  outcome: inactive
[6]
  outcome: inactive
[7]
  outcome: inactive
[8]
  outcome: inactive

## CCOc1cc(C(C)C)ccc1C1CCN(CCCCNC(=O)c2ccc(NC(=O)c3ccc(Cl)cc3)cc2)CC1
[1]
  growth inhibition: 98% (active)
[2]
  inhibition: 32%
[3]
  inhibition: 2%
[4]
  growth inhibition: 101% (active)
[5]
  outcome: inactive
[6]
  outcome: inactive
[7]
  outcome: inactive
[8]
  outcome: inactive

## Fc1cccc(C=NNc2ccnc3ccc(C(F)(F)F)cc23)c1
[1]
  growth inhibition: 97% (active)
[2]
  inhibition: -2%
[3]
  inhibition: -4%
[4]
  growth inhibition: 100% (active)
[5]
  outcome: inactive
[6]
  outcome: inactive
[7]
  outcome: inactive
[8]
  outcome: inactive

## c1ccc2[nH]c(-c3ccc(-c4ccc(CN5CCN(CCN6CCOCC6)CC5)cc4)s3)nc2c1
[1]
  growth inhibition: 100% (active)
[2]
  inhibition: 39%
[3]
  inhibition: -2%
[4]
  growth inhibition: 100% (active)
[5]
  outcome: inactive
[6]
  outcome: inactive
[7]
  outcome: inactive
[8]
  outcome: inactive

## Nc1nccc2ccc(OC3CCCCC3)cc12
[1]
  growth inhibition: 41%
[2]
  inhibition: 24%
[3]
  inhibition: -4%
[4]
  growth inhibition: 98% (active)
[5]
  outcome: inactive
[6]
  outcome: inactive
[7]
  outcome: inactive
[8]
  outcome: inactive

## CCC(C)c1ccc(-n2c(Nc3ccccc3)nc3cc(S(N)(=O)=O)ccc32)cc1 (stereo not given)
[1]
  growth inhibition: 28%
[2]
  inhibition: 0%
[3]
  inhibition: 4%
[4]
  growth inhibition: 88% (active)
[5]
  outcome: inactive
[6]
  outcome: inactive
[7]
  outcome: inactive
[8]
  outcome: inactive

## COc1ccc2c(OC)c(CNCCCCCCNCc3ccc4cc(OC)ccc4c3OC)ccc2c1
[1]
  growth inhibition: 49%
[2]
  inhibition: 100% (active)
[3]
  inhibition: 4%
[4]
  growth inhibition: 98% (active)
[5]
  outcome: inactive
[6]
  outcome: inactive
[7]
  outcome: inactive
[8]
  outcome: inactive
